Measured values as given in PubChem BioAssay (EPA / NIEHS).
The source made the active and inactive calls. How the source made its calls: active means hit-call score of the fitted dose curve at least 0.9, where 1 is the maximum; inactive means score below 0.9.

What was measured:
Conditions in all cases: mRNA level, 48 h; actives raise or lower the signal
[1] = read-out: growth arrest and DNA damage 45 (GADD45B), GADD45B (gene 4616); test: LTEA_HepaRG_GADD45B: Life Technologies and Expression Analysis (LTEA) Assay for growth arrest and DNA damage 45 (GADD45B) using HepaRG (AID 2283461)
Method in brief: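 HepaRG, ~100,000 cells/well, 48 h plating; serum-free induction medium; cpd 100 uM top, half-log x8, 0.5% DMSO, duplicate, 48 h; lysis in RLT, RNA isolation, qRT-PCR; norm ACTB/GAPDH/POLR2A; bidirectional fit vs DMSO.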

[2] = read-out: ABC Transporter (ABCC3), ABCC3 (gene 8714); test: LTEA_HepaRG_ABCC3: Life Technologies and Expression Analysis (LTEA) Assay for ABC Transporter (ABCC3) using HepaRG (AID 2283462)
Method in brief: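 Human HepaRG, 48 h dosing, 8-pt half-log series from 100 uM, 0.5% DMSO vehicle, duplicates. ABCC3 mRNA by TaqMan qRT-PCR, housekeeping-normalized; bidirectional curve fit vs DMSO.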

[3] = read-out: ABC Transporter (ABCB11), ABCB11 (gene 8647); test: LTEA_HepaRG_ABCB11: Life Technologies and Expression Analysis (LTEA) Assay for ABC Transporter (ABCB11) using HepaRG (AID 2283463)
Method in brief: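 Differentiated human HepaRG cells in serum-free induction medium, dosed in duplicate for 48 h. Eight-point half-log series from 100 uM in 0.5% DMSO; ABCB11 mRNA by qRT-PCR, normalized to ACTB, GAPDH, POLR2A, fitted bidirectionally versus DMSO.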

[4] = read-out: ABC Transporter (ABCC2), ABCC2 (gene 1244); test: LTEA_HepaRG_ABCC2: Life Technologies and Expression Analysis (LTEA) Assay for ABC Transporter (ABCC2) using HepaRG (AID 2283464)
Method in brief: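 HepaRG, 48 h post-plating; serum-free induction medium; cpd 8-pt, 100 uM top, half-log, 0.5% DMSO, duplicate, 48 h. Readout: ABCC2 mRNA by qRT-PCR, norm. ACTB/GAPDH/POLR2A. Bidirectional fit vs DMSO baseline.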

[5] = read-out: Broad substrate specificity ATP-binding cassette transporter ABCG2 (Homo sapiens) (UniProt Q9UNQ0); test: LTEA_HepaRG_ABCG2: Life Technologies and Expression Analysis (LTEA) Assay for ABC Transporter (ABCG2) using HepaRG (AID 2283465)
Method in brief: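 Differentiated HepaRG cells were exposed for 48 h in serum-free induction medium to 8 half-log concentrations, top 100 uM, in 0.5% DMSO. ABCG2 mRNA was measured by qRT-PCR, normalized to ACTB, GAPDH and POLR2A, with bidirectional fitting versus DMSO.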

[6] = read-out: ATP-citrate lyase (ACLY), ACLY (gene 47); test: LTEA_HepaRG_ACLY: Life Technologies and Expression Analysis (LTEA) Assay for ATP-citrate lyase (ACLY) using HepaRG (AID 2283466)
Method in brief: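 Differentiated HepaRG cells exposed 48 h in serum-free induction medium to eight half-log concentrations up to 100 uM in 0.5% DMSO, duplicates. Transcript measured by Fluidigm TaqMan qRT-PCR, normalized to ACTB, GAPDH, POLR2A; bidirectional fit versus DMSO.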

[7] = read-out: Peroxisomal acyl-coenzyme A oxidase 1 (ACOX1) gene, ACOX1 (gene 51); test: LTEA_HepaRG_ACOX1: Life Technologies and Expression Analysis (LTEA) Assay for Peroxisomal acyl-coenzyme A oxidase 1 (ACOX1) gene using HepaRG (AID 2283467)
Method in brief: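 HepaRG cells, plated 48 h then switched to serum-free induction medium, were exposed in duplicate for 48 h to 8-point half-log concentrations up to 100 uM in 0.5% DMSO. ACOX1 mRNA was measured by qRT-PCR, normalized to ACTB/GAPDH/POLR2A, and fitted bidirectionally versus DMSO.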

[8] = read-out: Alkaline Phosphatase, Placental (ALPP) gene, ALPP (gene 250); test: LTEA_HepaRG_ALPP: Life Technologies and Expression Analysis (LTEA) Assay for Alkaline Phosphatase, Placental (ALPP) gene using HepaRG (AID 2283468)
Method in brief: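 HepaRG, 48 h plating then 48 h dosing, serum-free induction medium, 0.5% DMSO. 8 conc, half-log, max 100 uM, duplicates. Endpoint: ALPP transcript by qRT-PCR, housekeeping-normalized; gain or loss fitted vs DMSO.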

[9] = read-out: Bcl-2 (BAD) gene, BAD (gene 572); test: LTEA_HepaRG_BAD: Life Technologies and Expression Analysis (LTEA) Assay for Bcl-2 (BAD) gene using HepaRG (AID 2283469)
Method in brief: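 Differentiated HepaRG cells were exposed in duplicate in 0.5% DMSO for 48 h to eight-point half-log concentrations up to 100 uM. BAD mRNA was measured by Fluidigm TaqMan qRT-PCR, normalized to ACTB, GAPDH and POLR2A, and fitted bidirectionally against DMSO.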

[10] = read-out: Bcl-2 (BAX) gene, BAX (gene 581); test: LTEA_HepaRG_BAX: Life Technologies and Expression Analysis (LTEA) Assay for Bcl-2 (BAX) gene using HepaRG (AID 2283470)
Method in brief: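 HepaRG (human liver), 48 h exposure, duplicate wells. 8-pt curve, half-log from 100 uM, 0.5% DMSO. BAX transcript by TaqMan qRT-PCR; ACTB/GAPDH/POLR2A normalization; gain or loss vs DMSO baseline.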

[11] = read-out: adenosine kinase (ADK) gene, ADK (gene 132); test: LTEA_HepaRG_ADK: Life Technologies and Expression Analysis (LTEA) Assay for adenosine kinase (ADK) gene using HepaRG (AID 2283471)
Method in brief: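 ADK expression quantified by qRT-PCR, normalised to three housekeeping genes, after 48 h exposure of HepaRG cells to eight concentrations (top 100 uM, half-log steps, duplicate, 0.5% DMSO). Up- or down-regulation fitted relative to vehicle.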

[12] = read-out: Alpha-fetoprotein (AFP) gene, AFP (gene 174); test: LTEA_HepaRG_AFP: Life Technologies and Expression Analysis (LTEA) Assay for Alpha-fetoprotein (AFP) gene using HepaRG (AID 2283472)
Method in brief: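 HepaRG, single lot; 48 h post-plating -> serum-free induction medium; cpd 8-pt, 100 uM top, half-log, 0.5% DMSO, duplicate, 48 h. RNA -> qRT-PCR AFP, norm ACTB/GAPDH/POLR2A. Bidirectional fit vs DMSO.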

BCL2L11 (gene 10018) = test: LTEA_HepaRG_BCL2L11: Life Technologies and Expression Analysis (LTEA) Assay for Bcl-2 (BCL2L11) gene using HepaRG (AID 2283473)
Method in brief: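 Read-out is BCL2L11 transcript level by qRT-PCR, normalized to three housekeeping genes and fitted bidirectionally against 0.5% DMSO vehicle. HepaRG cells received chemicals for 48 h in serum-free induction medium, 100 uM down in half-log dilutions.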

[13] = read-out: Apolipoprotein A-V (APOA5) gene, APOA5 (gene 116519); test: LTEA_HepaRG_APOA5: Life Technologies and Expression Analysis (LTEA) Assay for Apolipoprotein A-V (APOA5) gene using HepaRG (AID 2283474)
Method in brief: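 Readout is APOA5 transcript level by qRT-PCR on Fluidigm dynamic arrays, normalized to three housekeeping genes. HepaRG cultures received chemicals for 48 h at up to 100 uM (half-log steps, 0.5% DMSO), with gain or loss scored relative to DMSO.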

[14] = read-out: Apoptosis regulator Bcl-2 (Homo sapiens) (UniProt P10415); test: LTEA_HepaRG_BCL2: Life Technologies and Expression Analysis (LTEA) Assay for Bcl-2 gene using HepaRG (AID 2283475)
Method in brief: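 HepaRG, plated 48 h then switched to serum-free induction medium; dosed 48 h, 8 conc. (max 100 uM, half-log steps), duplicate, 0.5% DMSO. Lysis in RLT, RNA isolated, TaqMan qRT-PCR for BCL2; ACTB/GAPDH/POLR2A normalisation; bidirectional fit vs DMSO.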

[15] = read-out: Bcl-2 (BID) gene, BID (gene 637); test: LTEA_HepaRG_BID: Life Technologies and Expression Analysis (LTEA) Assay for Bcl-2 (BID) gene using HepaRG (AID 2283476)
Method in brief: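 Transcript levels of BID, measured by qRT-PCR and normalized to three housekeeping genes, were fitted bidirectionally against DMSO controls. Cells were HepaRG, dosed 48 h at up to 100 uM.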

Caspase-3 (Homo sapiens) = Caspase-3 (Homo sapiens) (UniProt P42574); test: LTEA_HepaRG_CASP3: Life Technologies and Expression Analysis (LTEA) Assay for cysteine-aspartic acid protease (CASP3) using HepaRG (AID 2283477)
Chain of Caspase-3 (Homo sapiens) (P42574 whole entry, looked up): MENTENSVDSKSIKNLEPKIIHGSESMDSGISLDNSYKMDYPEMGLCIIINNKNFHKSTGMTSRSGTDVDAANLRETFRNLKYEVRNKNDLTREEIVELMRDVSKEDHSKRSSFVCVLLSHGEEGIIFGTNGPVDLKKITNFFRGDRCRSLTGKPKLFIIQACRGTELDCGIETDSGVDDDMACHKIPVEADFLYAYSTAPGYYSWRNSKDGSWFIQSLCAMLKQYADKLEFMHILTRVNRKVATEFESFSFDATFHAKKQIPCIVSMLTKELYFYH
Method in brief: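 Read-out is CASP3 mRNA level by TaqMan qRT-PCR in human HepaRG cells after 48 h chemical exposure. Eight half-log concentrations topping at 100 uM were tested in 0.5% DMSO; gain or loss was fitted relative to DMSO.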

[16] = read-out: Cytochrome P450 (CYP24A1), CYP24A1 (gene 1591); test: LTEA_HepaRG_CYP24A1: Life Technologies and Expression Analysis (LTEA) Assay for Cytochrome P450 (CYP24A1) using HepaRG (AID 2283478)
Method in brief: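 HepaRG, 48 h chemical exposure, 8-pt half-log CRC from 100 uM, 0.5% DMSO vehicle, duplicates. Endpoint: CYP24A1 mRNA by Fluidigm TaqMan qRT-PCR, normalized ACTB/GAPDH/POLR2A; gain/loss fit vs DMSO.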

[17] = read-out: Cytochrome P450 (CYP1A2), CYP1A2 (gene 1544); test: LTEA_HepaRG_CYP1A2: Life Technologies and Expression Analysis (LTEA) Assay for Cytochrome P450 (CYP1A2) using HepaRG (AID 2283479)
Method in brief: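 CYP1A2 transcript induction or loss, quantified by Fluidigm qRT-PCR against three housekeeping genes, was fitted bidirectionally against 0.5% DMSO controls. Human HepaRG cells received eight half-log concentrations from 100 uM over 48 h.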

[18] = read-out: cysteine-aspartic acid protease (CASP8), CASP8 (gene 841); test: LTEA_HepaRG_CASP8: Life Technologies and Expression Analysis (LTEA) Assay for cysteine-aspartic acid protease (CASP8) using HepaRG (AID 2283480)
Method in brief: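 Differentiated HepaRG cells in serum-free induction medium, 48 h exposure, eight-point half-log series from 100 uM in 0.5% DMSO, duplicates. CASP8 mRNA by qRT-PCR, normalized to ACTB, GAPDH, POLR2A; bidirectional fit versus DMSO.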

Measured: AC50

Chain of Broad substrate specificity ATP-binding cassette transporter ABCG2 (Homo sapiens) (Q9UNQ0 whole entry, looked up): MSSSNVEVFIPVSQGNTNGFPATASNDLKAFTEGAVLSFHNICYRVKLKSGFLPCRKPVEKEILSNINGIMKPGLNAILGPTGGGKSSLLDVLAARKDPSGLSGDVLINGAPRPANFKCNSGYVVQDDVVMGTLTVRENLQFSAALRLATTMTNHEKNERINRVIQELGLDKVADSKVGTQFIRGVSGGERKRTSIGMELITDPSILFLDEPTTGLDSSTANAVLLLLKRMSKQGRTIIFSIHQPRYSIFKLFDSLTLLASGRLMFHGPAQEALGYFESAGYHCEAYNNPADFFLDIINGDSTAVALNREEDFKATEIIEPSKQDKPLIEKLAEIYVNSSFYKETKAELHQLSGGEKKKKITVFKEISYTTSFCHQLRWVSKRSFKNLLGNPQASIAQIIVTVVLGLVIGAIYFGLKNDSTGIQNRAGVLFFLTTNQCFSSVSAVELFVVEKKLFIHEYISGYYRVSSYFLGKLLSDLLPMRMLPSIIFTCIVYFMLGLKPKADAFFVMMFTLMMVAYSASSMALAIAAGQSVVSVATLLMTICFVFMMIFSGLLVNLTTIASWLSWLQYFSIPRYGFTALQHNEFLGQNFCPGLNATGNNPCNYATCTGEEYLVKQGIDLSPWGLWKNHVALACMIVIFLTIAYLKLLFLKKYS
Chain of Apoptosis regulator Bcl-2 (Homo sapiens) (P10415 whole entry, looked up): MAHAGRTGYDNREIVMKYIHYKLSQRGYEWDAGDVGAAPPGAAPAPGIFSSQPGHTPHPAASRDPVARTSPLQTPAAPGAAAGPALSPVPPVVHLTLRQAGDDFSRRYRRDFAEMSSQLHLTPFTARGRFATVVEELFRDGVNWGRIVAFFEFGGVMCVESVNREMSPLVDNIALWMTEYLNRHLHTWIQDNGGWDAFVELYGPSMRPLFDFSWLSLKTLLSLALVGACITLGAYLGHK

CC/C(=C\C(=N/O)C(N)=O)C(C)[N+](=O)[O-] (centres undefined)
active: [17] 26.5 µM
not listed: [18]
inactive: all other assays above

CC(C)c1cccc(C(C)C)c1N1C(=O)c2ccc(O)cc2C1=O
active: [2] 84.3 µM | [3] 89.9 µM | [4] 29 µM | [5] 50 µM | [6] 74.8 µM | [8] 91.6 µM | [10] 50 µM | [12] 79.9 µM | [14] 86.2 µM
inactive: all other assays above

Oc1ccc2c(c1)-c1ccccc1C2
active: [3] 25.1 µM | [17] 21.4 µM
not listed: [18]
inactive: all other assays above

CCNc1ccccc1
active: [17] 16.5 µM
not listed: [18]
inactive: all other assays above

Nc1ccc(Nc2ccccc2)cc1
active: [1] 63.2 µM | [3] 69.2 µM | [8] 50 µM | [9] 11.9 µM | [12] 75.9 µM | [17] 4.54 µM
not listed: [18]
inactive: all other assays above

CNCc1ccc(NC(=O)c2c[nH]c3c2C(=O)CCC3)cc1
active: [17] 73.2 µM
not listed: [18]
inactive: all other assays above

O=C(O)c1cccc(N(Cc2cccnc2)c2ccc(OC(F)F)c(OC(F)F)c2)c1
active: [3] 90.6 µM | [6] 83.3 µM | [8] 79.9 µM | [16] 3.16 nM
not listed: [18]
inactive: all other assays above
